Hits are enriched below; roughly 6.8% of the tested compounds scored in any of these assays.
Spn DPM-DC inh: inhibitors of Streptococcus pneumoniae diphosphomevalonate decarboxylase; AID 556; actives 0.49% (n = 65,000); purified DPM-DC, PK/LDH coupled NADH fluorescence; calls only at 10 µM;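 active = the 320 compounds with the highest percent inhibition in the single-dose primary screen, excluding strongly autofluorescent ones, cut at about 32% in these data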;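 note: kinetic rate of NADH fluorescence loss reporting ADP formed by the decarboxylase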
Spn PMK inh: inhibitors of Streptococcus pneumoniae phosphomevalonate kinase | purified PMK, PK/LDH-coupled NADH absorbance 340 nm | inhibition, % at 10 µM | actives 0.49% (n = 65,000);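 active = top-ranked compounds by inhibition in the single 10 µM screen, taking a fixed number of the strongest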
Autofluor 339: intrinsic fluorescence of library compounds, ex339/em460 – biochemical, MLSMR library, data from DPM-DC assay, artefact control, profiling panel. fluorescence fold increase at 10 µM. AID 709. compound autofluorescence, ex339/em460 nm, NADH buffer; active compounds read high; 1 = no-compound wells, NADH background. actives 5.5% (n = 65,000);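 active = at 10 µM, mean starting fluorescence two-fold or more over control wells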;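 note: signal is the first read of a kinetic run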
Abs 340nm: compound absorbs light at 340 nm. compound absorbance at 340 nm, fold over control. fold change at 10 µM. 65,000 tested, under 10 active. AID 708;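 active = at 10 µM dose, initial 340 nm absorbance at least 2 fold that of control wells; inactive = change under 2 fold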;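 note: initial absorbance extrapolated from kinetic A340 decline of NADH oxidation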
NADH enzymes: inhibitors of enzymes used to reach an NAD/NADH endpoint | AID 774 | actives 0.02% (n = 65,000) | coupled PK/LDH NADH assays, four targets | IC50, µM (top dose mostly 10 µM);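 active = single-dose screening hits from any of four coupled enzyme assays that gave an IC50 when retested across doses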;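 note: the DPM-DC format reads NADH fluorescence rather than 340 nm absorbance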
Spn MK inh: inhibitors of Streptococcus pneumoniae mevalonate kinase. inhibition, % at 10 µM. actives 0.48% (n = 65,000). purified MK, PK/LDH-coupled NADH absorbance 340 nm;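 active = ranked among the strongest by inhibition in the single 10 µM screen, a fixed top-ranked set picked for dose follow-up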
Hits are given with their value; . = inactive; / = not tested or not shown.

SMILES | Spn DPM-DC inh | Spn PMK inh | Autofluor 339 | Abs 340nm | NADH enzymes | Spn MK inh
O=C(NCc1ccccc1)NC1CC2CCC(C1)N2Cc1ccco1 (centres undefined) | . | . | . | . | . | .
COc1ccc(-c2nc(NC(=O)CSc3nnc(C)s3)ns2)cc1 | . | . | 2.8 | . | . | .
Nc1cccc(-c2nc3ccccc3[nH]2)c1 | / | . | 2.2 | . | . | .
CC(C)(C)c1ccc(C(=O)C=[N+]=[N-])cc1 | . | . | . | . | . | .
O=C(CN1CCN(C(=O)c2ccccc2F)CC1)Nc1ccc(Br)cc1 | . | . | . | . | . | .
CC1(C)Cc2c(C#N)c(N3CCOCC3)nc(Cc3ccccc3)c2CO1 | / | . | 2.3 | . | . | .
CCOC(=O)C(C)Sc1ccc2nnc(-c3ccc(F)cc3)n2n1 (centres undefined) | . | . | 2.15 | . | . | .
COc1ccccc1-n1cc(C(=O)NCC(=O)N2CCN(c3ccccc3)CC2)c2ccccc2c1=O | . | . | . | . | . | .
CCOC(=O)c1nn(-c2cc(C(=O)OC)cc(C(=O)OC)c2)cc1O | . | . | . | . | . | .
O=c1c2ccccc2c(/C=N/n2cnnc2)c(O)n1-c1ccccc1F | . | . | 3 | . | . | .
CC(NC(=O)c1ccccc1O)c1ccccc1 (centres undefined) | / | . | 2.2 | . | . | .
Cc1ccc(-c2noc(-c3ccccc3Br)n2)cc1 | . | . | . | . | . | .
CCOC(=O)N1CCN(C(=O)CCCn2nc(C)c3sc4ccccc4c3c2=O)CC1 | . | . | . | . | . | .
CCOC(=O)C1CCN(C(=O)c2cnn3c(C)cc(C)nc23)CC1 | . | . | 3.5 | . | . | .
CCOc1ccc2[nH]c(=O)c(C(c3nnnn3Cc3ccco3)N3CCCC(C)C3)cc2c1 (centres undefined) | . | . | 2.17 | . | . | .
CCOC(=O)c1c(NC(=O)c2cccs2)sc(C(=O)N2CCOCC2)c1C | . | . | . | . | . | .
CCOC(=O)c1c(CN2CCN(CCO)CC2)n(C)c2cc(Br)c(OC)cc12 | . | . | . | . | . | .
Cc1cc(NC(=O)CN2C(=O)C3CC=CCC3C2=O)no1 (centres undefined) | . | . | . | . | . | .
CC1(C)SC2[C@H](NC(=O)C(NC(=O)N3CCNC3=O)c3ccccc3)C(=O)N2C1C(=O)O (some centres undefined) | . | . | . | . | . | .
COc1cc(CSc2nnnn2-c2ccc(C)cc2)cc(OC)c1OC | . | . | . | . | . | .
CCOC(=O)N1CCC(NC(=O)c2ccc3c(=O)n4c(nc3c2)CCCC4)CC1 | . | . | . | . | . | .
O=C(COc1ccc(-n2cnnn2)cc1)NCCc1ccc(F)cc1 | . | . | . | . | . | .
O=c1oc(-c2cccs2)nc2c1cnn2-c1ccccc1 | / | . | 2.18 | . | . | .
COc1ccc(-c2nc3cc(NC(=O)Cc4ccc(OC)c(OC)c4)ccc3o2)cc1 | / | . | 2.6 | . | . | .
Cc1cc2ccccc2c(=O)n1CC(=O)N(C)c1ccc(F)cc1 | . | . | . | . | . | .
SMILES | Spn DPM-DC inh | Spn PMK inh | Autofluor 339 | Abs 340nm | NADH enzymes | Spn MK inh
COc1ccc(C2C(C#N)=C(C)NC3=C2C(=O)CC(C)(C)C3)c(OC)c1 (centres undefined) | / | . | . | . | . | .
CCc1cc(=O)oc2cc(OC(C)C(=O)O)c(Cl)cc12 (centres undefined) | . | . | 2.9 | . | . | .
COC(=O)C1=CN(C(C)C)C=C(C(=O)OC)C1c1cc2c(cc1Br)OCO2 | . | . | 2 | . | . | .
CCN1CCN(C(=O)c2cc3c(-c4ccc(Cl)cc4)nn(C)c3s2)CC1 | . | . | . | . | . | .
COc1ccc(C(=O)Nc2nccs2)cc1OC | . | . | . | . | . | .
COC(=O)c1c(C#N)c(N)nc2c1CCCC2 | / | . | 3.8 | . | . | .
COc1ccc2nc(C)cc(C(=O)O)c2c1 | / | . | 3.8 | . | . | .
Cc1sc(NC(=O)c2oc3ccccc3c2C)c(C#N)c1C | / | . | 3.81 | . | . | .
CN1CCN(Cc2nc3c(c(=O)n(C)c(=O)n3C)n2Cc2ccccc2Cl)CC1 | . | . | . | . | . | .
CSc1nc2ccc(NS(=O)(=O)c3ccc4c(c3)OCCO4)cc2s1 | . | . | . | . | . | .
